Screens deposited in PubChem by several laboratories.
PrP UTR inh: suppresses PrP 5' UTR mRNA reporter expression | AID 488862 | inhibition, % (test concentration not listed) | cell-based PrP 5' UTR mRNA reporter, plate reader | 340,000 tested, 0.35% active; in the data active = inhibition above about 52%; also: 0 = median of the neutral control wells
Vc quorum ag: quorum light induction in luxS cqsA deficient V. cholerae; V. cholerae BH1578 lux reporter, luminescence, 6 h; activation, % at 18.7 µM; 350,000 tested, 0.16% active; AID 588436; in the data active = activation mostly above about 9.7%, no sharp cut-off
PfHsp40 yeast: rescue of PfHsp40-mediated yeast toxicity; S. cerevisiae expressing PfHsp40, growth rescue, ATP luminescence; growth rescue, % at 12.5 µM; 340,000 tested, 0.68% active; AID 504582; in the data active = growth rescue above about 28%, passing the limit was not always enough;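 also: yeast W303a lacking pdr1 and pdr3 grown in galactose medium; growth measured after three days at 30 °C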
3CLpro inhibitor: SARS-CoV 3CLpro protease inhibition; P0C6X7; recombinant SARS-CoV 3CLpro, quenched FRET peptide cleavage; inhibition, % at 6 µM; 290,000 tested, 0.14% active; AID 1706; in the data active = inhibition above about 12%
SSB-PriA inh: blocks PriA binding to SSB C-terminal tail; AlphaScreen SSBct-PriA binding, biotinylated peptide; 430,000 tested, 0.6% active; inhibition, % at 33 µM; in the data active = inhibition mostly above about 37%, no sharp cut-off; inactive = mostly below about 20%;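 also: plate controls were negative control peptide for no effect and reference peptide for full effect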
PrPC surface inh: inhibitors of human cell surface prion protein PrPC; TR-FRET read-out; P04156; 370,000 tested, 0.43% active; inhibition, % at 13.8 µM; in the data active = inhibition above about 24%; also: 0% = median of the test wells and 100% = reference compound wells
* marks the source's active call; other numbers are inactive results; i = inactive; ? = inconclusive; · = not tested or not shown. A selection: hits, their analogues and other compounds. The true share with any hit is near 1.6%.

SMILES	PrP UTR inh	Vc quorum ag	PfHsp40 yeast	3CLpro inhibitor	SSB-PriA inh	PrPC surface inh
Nc1nc(-c2ccc(Oc3ccccc3)cc2)cs1	-71	1	185*	-1	7	1
Cc1cccc(Nc2nc(N)c([N+](=O)[O-])c(N3CC(C)OC(C)C3)n2)c1 (configuration not stated)	-10	i	-1	-2	23	-16
Cc1cc(N=Nc2ccc(Cl)cc2)cc(CN2CCOCC2)c1O	11	i	4	3	49*	-6
C=CCNc1nc(-c2ccccn2)nnc1-c1ccccc1	-53	1	354*	-1	-9	21
O=C(O)CSCC(=O)Nc1cc(C(F)(F)F)ccc1Cl	-20	0	-1	-2	-6	4
O=[N+]([O-])c1ccc(S(=O)(=O)c2cccc(C(F)(F)F)c2)nc1	-26	i	42*	·	1	·
CC(=O)c1cc2c(cc1NC(=O)CN1CCCCCCC1)OCO2	-6	i	1	-1	-10	-5
CCN1c2ccccc2NC2N=C(OC)C(c3ccccc3)C21 (configuration not stated)	-49	i	-2	2	54*	·
COc1ccc(NC(=S)NN=C2CC(C)(C)Oc3ccc(O)cc32)cc1	·	·	·	·	47*	·
Oc1cc(Cl)ccc1Oc1ccc(Cl)cc1Cl	-5	-1	263*	·	-30	-3
COC(=O)C1=C(c2ccccc2OCc2ccccc2)C[C@@H]2CC[C@H]1N2C(=O)NCc1ccc(N(C)C)cc1	-9	i	2	·	53*	8
O=C(Cn1cnc2ccccc2c1=O)NCc1cncc(-c2ccsc2)c1	·	·	·	·	-12	·
Cc1ccc(S(=O)(=O)N2CCC(S(=O)(=O)Cc3ccco3)CC2)s1	·	·	·	·	-11	·
COc1cc(S(=O)(=O)NC(C)c2ccc(-n3ccnc3)cc2)c(OC)cc1C (configuration not stated)	·	·	·	·	-3	·
CC(=NNC(=O)C1CC1(c1ccccc1)c1ccccc1)c1ccco1 (configuration not stated)	·	·	·	·	0	·
COc1ccc(C(N)=NOC(=O)c2cc(-c3ccccc3)nc3ccccc23)cc1	·	·	·	·	-7	·
Cc1ccn(-c2ccc(Nc3ccc(NC(=O)c4ccco4)cc3)nn2)n1	·	·	·	·	55*	·
COc1ccc(-c2noc(-c3ccccc3F)n2)cc1	-93	0	6	1	104*	-4
COc1ccc(Nc2cc(C)nc3c(C)ccc([N+](=O)[O-])c23)cc1	·	·	·	·	112*	·
COc1cccc(C(=O)N2CCN(c3ccc(-c4ccccn4)nn3)CC2)c1OC	·	·	·	·	94*	·
O=C(NCCC(O)C1CC1)c1cccc(C(F)(F)F)c1 (configuration not stated)	·	·	·	·	-1	·
Cc1cc(C)c2nc(NNC(=O)c3ccc(S(=O)(=O)N4CC(C)CC(C)C4)cc3)sc2c1 (configuration not stated)	4	0	?	-2	1	1
CCOC(=O)c1c(C)c(C(=O)Nc2ccccc2)c(C)n1CC	-8	0	0	5	-8	-1
NNc1nc2c(F)cccc2s1	-32	0	-1	0	-5	-10
COc1ccc(C2=NN(C(=O)c3ccco3)[C@H](c3cccs3)C2)c(OC)c1	·	·	·	·	0	·
SMILES	PrP UTR inh	Vc quorum ag	PfHsp40 yeast	3CLpro inhibitor	SSB-PriA inh	PrPC surface inh
Cc1cc(C)n(-c2ccc(C(=O)NCc3ccccc3Cl)nn2)n1	·	·	·	·	1	·
O=S(=O)(c1ccc(Cl)cc1)N1CCN(Cc2ccncc2)CC1	-4	0	0	-2	1	7
Cc1c(C(=O)NCCSCc2ccc(F)cc2)cnn1-c1ccc(Cl)cc1	-16	0	43*	-2	-12	8
COc1ccccc1N1C(=O)CC(N2CCc3ccccc32)C1=O (configuration not stated)	-20	i	-2	4	29	0
COc1ccc(-c2c([C@H]3[C@@H]4C=CCC[C@@]4(C)C(=O)N3Cc3ccccc3)ccc3ccccc23)cc1OC	-9	-4	44*	·	-11	0
CCN1CCCc2cc(CCNC(=O)c3ccccc3C(F)(F)F)ccc21	·	·	·	·	59*	·
O=C(CN(c1ccc(F)cc1)S(=O)(=O)c1ccc2c(c1)OCCO2)NCc1cccnc1	-24	·	1	3	52*	0
Cn1c(SCC#N)nnc1-c1ccc2c(c1)OCO2	-38	17*	-2	4	-3	-1
O=C(Cc1csc(NC(=O)c2ccco2)n1)NC1CC1	·	·	·	·	0	·
NNc1nc(-c2ccccn2)nc2c1CCC2	·	·	·	·	165*	·
O=Nc1c(O)n(Cc2cccc(Cl)c2)c2ccccc12	-19	30*	0	-3	8	-11
